Of roughly 7,900 targets only a part is listed; those with a hit were picked by preference. About 0.6% of all pairs of compound and target were hits.
Assays:
Assay in all cases: log2 fold change, soluble protein after heating vs DMSO (PISA); higher = thermal stabilisation; K562 cells, 10 uM, 30 min; active = over 0.2 and 3.5 SD of the protein, either way, in both replicates (recomputed)
[1] = compound: CC1=C(C=C(C=C1)NC(=O)C2=CC(=CC=C2)C(C)(C)C#N)NC3=CC4=C(C=C3)N=CN(C4=O)C
Summary of the method: (§1)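 Soluble protein was quantified by TMTpro 16plex LC-MS/MS after channel sums were equalised. It was obtained as the supernatant after 21,000xg for 90 min from pooled aliquots of K562 cells (2×10^6 cells/mL, 10 μM compound, 30 min) heated for 3 min across 48°C-58°C and extracted in PBS with 0.5% NP-40 at 4°C. Thermal stability values are relative to control samples and come from duplicates. They are given as log2 fold changes.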

[2] = compound: CC1=C(C=C(C=C1)NC(=O)C2=CC(=CC=C2)N(C)C)NC(=O)C3=CC=C(C=C3)O
Summary of the method: as §1

[3] = compound: CC1=CC=C(C=C1)SC2=C3C=C(SC3=CN=C2)C(=O)N
Summary of the method: as §1

[4] = compound: CC1=NC(=CC=C1)C2=C(N=C(N2)C(C)(C)C)C3=CC4=NC=CN=C4C=C3
Summary of the method: as §1

Nexturastat A = compound: CCCCN(Cc1ccc(C(=O)NO)cc1)C(=O)Nc1ccccc1 [Nexturastat A]
Summary of the method: as §1

vemurafenib = compound: CCCS(=O)(=O)Nc1ccc(F)c(C(=O)c2c[nH]c3ncc(-c4ccc(Cl)cc4)cc23)c1F [vemurafenib]
Summary of the method: as §1

[5] = compound: CCCS(=O)(=O)Nc1ccc(F)c(C(=O)c2c[nH]c3ncc(Cl)cc23)c1F
Summary of the method: as §1

[6] = compound: CCCc1cc(C)[nH]c(=O)c1CNC(=O)c1cc(-c2ccnc(N3CCN(C)CC3)c2)cc2c1cnn2C(C)C
Summary of the method: as §1

givinostat = compound: CCN(CC)Cc1ccc2cc(COC(=O)Nc3ccc(C(=O)NO)cc3)ccc2c1 [givinostat]
Summary of the method: as §1

barasertib = compound: CCN(CCCOc1ccc2c(Nc3cc(CC(=O)Nc4cccc(F)c4)[nH]n3)ncnc2c1)CCOP(=O)(O)O [barasertib]
Summary of the method: as §1

[7] = compound: CC[C@@H]1C(=O)N(C)c2cnc(Nc3ccc(C(=O)NC4CCN(C)CC4)cc3OC)nc2N1C1CCCC1
Summary of the method: as §1

volasertib = compound: CC[C@@H]1C(=O)N(C)c2cnc(Nc3ccc(C(=O)N[C@H]4CC[C@H](N5CCN(CC6CC6)CC5)CC4)cc3OC)nc2N1C(C)C [volasertib]
Summary of the method: as §1

[8] = compound: CC[C@H](C)N1C=C(C2=C(C=C(C=C21)C3=CN=C(C=C3)N4CCNCC4)C(=O)NCC5=C(C=C(NC5=O)C)C)C
Summary of the method: as §1

epoxomicin = compound: CC[C@H](C)[C@@H](C(=O)N[C@@H]([C@@H](C)O)C(=O)N[C@@H](CC(C)C)C(=O)[C@]1(CO1)C)NC(=O)[C@H]([C@@H](C)CC)N(C)C(=O)C [epoxomicin]
Summary of the method: as §1

[9] = compound: CCn1c(C(=O)N(C2CC2)C2CC2)cc2c3c(ncn3C)c(Nc3cc(C)n(C)n3)nc21
Summary of the method: as §1

[10] = compound: CCn1cc(-c2ccnc3[nH]c(-c4cccc(CN(C)C)c4)cc23)c(-c2ccc(NC(=O)N(C)C)cc2)n1
Summary of the method: as §1

[11] = compound: CN(C)CC(=O)Nc1ccc2[nH]c(=O)c3ccccc3c2c1
Summary of the method: as §1

rosiglitazone = compound: CN(CCOC1=CC=C(C=C1)C[C@H]2C(=O)NC(=O)S2)C3=CC=CC=N3 (racemic) [rosiglitazone]
Summary of the method: as §1

[12] = compound: CN1C2=C(C3=C1C(=O)N(N=C3)CC4=CC(=CC=C4)N)SC(=C2)S(=O)C
Summary of the method: as §1

[13] = compound: CN1CCC(CNc2ccc3ncc(-c4cccc(OC(F)(F)F)c4)n3n2)CC1
Summary of the method: as §1

Measured: log2 fold change

RRAGC (UniProt Q9HB90)
UniProt Q9HB90, sequence (Q9HB90 whole entry, looked up): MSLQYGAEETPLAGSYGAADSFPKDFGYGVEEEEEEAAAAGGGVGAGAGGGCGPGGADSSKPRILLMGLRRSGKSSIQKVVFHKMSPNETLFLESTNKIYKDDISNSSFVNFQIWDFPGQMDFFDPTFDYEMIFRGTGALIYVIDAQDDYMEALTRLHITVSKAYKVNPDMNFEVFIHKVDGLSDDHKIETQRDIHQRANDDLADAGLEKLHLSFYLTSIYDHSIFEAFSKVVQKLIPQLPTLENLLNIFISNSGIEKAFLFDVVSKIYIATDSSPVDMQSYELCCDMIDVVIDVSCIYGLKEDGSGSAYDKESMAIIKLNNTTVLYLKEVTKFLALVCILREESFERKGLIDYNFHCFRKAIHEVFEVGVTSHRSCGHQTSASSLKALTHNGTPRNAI
inactive: [1] 0.005 | [2] 0.003 | [3] 0.017 | [4] 0.008 | Nexturastat A -0.07 | vemurafenib -0.027 | [5] 0.047 | [6] -0.048 | givinostat 0.052 | barasertib -0.011 | [7] -0.009 | volasertib -0.003 | [8] -0.051 | epoxomicin -0.045 | [9] 0.041 | [10] 0 | [11] -0.024 | rosiglitazone 0.05 | [12] -0.067 | [13] -0.177

RDH11 (UniProt Q8TC12)
UniProt Q8TC12, sequence (Q8TC12 whole entry, looked up): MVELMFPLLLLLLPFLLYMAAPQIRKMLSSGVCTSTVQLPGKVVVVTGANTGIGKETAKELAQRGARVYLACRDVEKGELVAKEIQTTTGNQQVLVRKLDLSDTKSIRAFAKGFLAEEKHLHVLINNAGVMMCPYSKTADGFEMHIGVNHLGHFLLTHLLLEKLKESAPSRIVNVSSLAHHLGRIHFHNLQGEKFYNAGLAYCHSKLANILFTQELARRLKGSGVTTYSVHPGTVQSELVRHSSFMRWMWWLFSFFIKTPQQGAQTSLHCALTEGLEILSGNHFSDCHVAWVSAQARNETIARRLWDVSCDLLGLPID
inactive: [1] 0.068 | [2] -0.054 | [3] 0.019 | [4] -0.016 | Nexturastat A 0.011 | vemurafenib 0.042 | [5] 0.035 | [6] 0.007 | givinostat 0.066 | barasertib 0.057 | [7] -0.213 | [8] 0.015 | epoxomicin 0.045 | [9] -0.024 | [10] -0.072 | [11] 0.037 | rosiglitazone -0.041 | [12] 0.027
active: volasertib -0.543 | [13] -0.466

RBM39 (UniProt Q14498)
UniProt Q14498, sequence (Q14498 whole entry, looked up): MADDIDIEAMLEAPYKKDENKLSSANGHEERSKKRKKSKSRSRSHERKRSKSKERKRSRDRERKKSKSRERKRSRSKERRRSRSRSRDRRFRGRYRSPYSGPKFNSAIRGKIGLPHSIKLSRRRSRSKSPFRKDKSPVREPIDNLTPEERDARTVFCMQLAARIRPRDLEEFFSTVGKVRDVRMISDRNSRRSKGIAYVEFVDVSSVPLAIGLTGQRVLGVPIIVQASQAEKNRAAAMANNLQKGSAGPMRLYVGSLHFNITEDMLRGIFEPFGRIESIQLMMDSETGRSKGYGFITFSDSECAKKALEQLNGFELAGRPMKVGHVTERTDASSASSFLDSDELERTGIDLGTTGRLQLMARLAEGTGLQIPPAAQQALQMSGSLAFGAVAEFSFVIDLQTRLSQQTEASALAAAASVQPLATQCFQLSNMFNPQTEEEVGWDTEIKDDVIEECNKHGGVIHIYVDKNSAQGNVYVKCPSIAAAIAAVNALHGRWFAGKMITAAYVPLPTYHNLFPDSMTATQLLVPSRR
inactive: [1] -0.035 | [2] 0 | [3] -0.011 | [4] 0.071 | Nexturastat A 0.043 | vemurafenib 0.084 | [5] 0.083 | [6] 0.034 | givinostat 0.131 | barasertib 0.012 | [7] -0.183 | [8] 0.038 | epoxomicin -0.027 | [9] -0.057 | [10] 0.079 | [11] 0.013 | rosiglitazone 0.025 | [12] 0.071 | [13] -0.045
active: volasertib -0.487

RRP9 (UniProt O43818)
UniProt O43818, sequence (O43818 whole entry, looked up): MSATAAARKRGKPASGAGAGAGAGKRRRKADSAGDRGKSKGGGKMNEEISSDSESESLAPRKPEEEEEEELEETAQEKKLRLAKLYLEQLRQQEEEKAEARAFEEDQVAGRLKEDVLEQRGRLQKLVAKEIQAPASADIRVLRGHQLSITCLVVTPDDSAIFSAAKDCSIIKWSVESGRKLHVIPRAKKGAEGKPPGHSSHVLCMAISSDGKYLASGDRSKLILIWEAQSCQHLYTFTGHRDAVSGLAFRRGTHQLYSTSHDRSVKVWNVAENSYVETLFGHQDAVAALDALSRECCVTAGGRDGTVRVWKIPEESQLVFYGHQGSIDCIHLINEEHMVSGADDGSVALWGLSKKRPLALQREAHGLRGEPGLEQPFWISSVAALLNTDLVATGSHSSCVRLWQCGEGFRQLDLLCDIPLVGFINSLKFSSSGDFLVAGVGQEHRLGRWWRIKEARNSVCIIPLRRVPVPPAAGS
inactive: [1] -0.03 | [2] 0.057 | [3] -0.046 | [4] -0.081 | Nexturastat A 0.095 | vemurafenib -0.026 | [5] -0.074 | [6] 0.009 | givinostat 0.047 | barasertib -0.084 | [7] 0.09 | volasertib 0.148 | [8] -0.049 | epoxomicin -0.107 | [9] -0.017 | [10] 0.136 | [11] -0.113 | rosiglitazone -0.129 | [12] 0.039 | [13] 0.236

RRS1 (UniProt Q15050)
UniProt Q15050, sequence (Q15050 whole entry, looked up): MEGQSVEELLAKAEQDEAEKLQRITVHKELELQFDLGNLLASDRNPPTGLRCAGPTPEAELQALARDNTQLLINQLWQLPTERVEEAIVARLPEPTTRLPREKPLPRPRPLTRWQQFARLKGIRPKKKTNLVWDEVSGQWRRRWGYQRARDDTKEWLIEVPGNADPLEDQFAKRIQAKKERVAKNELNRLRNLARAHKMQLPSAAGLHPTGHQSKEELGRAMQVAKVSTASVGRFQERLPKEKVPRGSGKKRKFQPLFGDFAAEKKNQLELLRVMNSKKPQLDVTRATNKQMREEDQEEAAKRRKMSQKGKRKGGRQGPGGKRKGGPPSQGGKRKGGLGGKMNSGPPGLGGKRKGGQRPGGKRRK
inactive: [1] 0.024 | [2] 0.021 | [3] -0.043 | [4] -0.163 | Nexturastat A 0.31 | vemurafenib -0.174 | [5] -0.03 | [6] 0.104 | givinostat 0.093 | barasertib -0.101 | [7] 0.291 | volasertib 0.286 | [8] 0.023 | epoxomicin -0.381 | [9] 0.051 | [10] 0.143 | [11] -0.029 | rosiglitazone -0.147 | [12] 0.28 | [13] 0.268

SELENOH (UniProt Q8IZQ5)
UniProt Q8IZQ5, sequence (Q8IZQ5 whole entry, looked up): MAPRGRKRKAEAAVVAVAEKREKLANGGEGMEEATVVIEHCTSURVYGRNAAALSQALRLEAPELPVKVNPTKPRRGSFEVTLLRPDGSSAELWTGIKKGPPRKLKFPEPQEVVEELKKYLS
inactive: [1] 0.09 | [2] -0.011 | [3] 0.023 | [4] -0.035 | Nexturastat A 0.089 | vemurafenib 0.042 | [5] 0.007 | [6] 0.075 | givinostat 0.024 | barasertib -0.031 | [7] 0.001 | volasertib 0.01 | [8] -0.05 | epoxomicin 0.058 | [9] 0.024 | [10] -0.051 | [11] 0.041 | rosiglitazone -0.002 | [12] 0.084 | [13] 0.065

RPS21 (UniProt P63220)
active: volasertib 0.238
inactive: [1] -0.007 | [2] 0.01 | [3] -0.042 | [4] -0.007 | Nexturastat A -0.033 | vemurafenib -0.077 | [5] -0.072 | [6] -0.038 | givinostat -0.015 | barasertib -0.016 | [7] 0.089 | [8] -0.04 | epoxomicin 0.028 | [9] 0.028 | [10] 0.055 | [11] -0.045 | rosiglitazone -0.019 | [12] -0.004 | [13] 0.073

RSL1D1 (UniProt O76021)
inactive: [1] -0.019 | [2] 0.039 | [3] -0.155 | [4] -0.148 | Nexturastat A 0.256 | vemurafenib -0.126 | [5] -0.137 | [6] 0.15 | givinostat 0.087 | barasertib -0.167 | [7] 0.301 | volasertib 0.399 | [8] 0.012 | epoxomicin -0.517 | [9] -0.065 | [10] 0.155 | [11] -0.214 | rosiglitazone -0.299 | [12] 0.374 | [13] 0.591

Source: the supplement of paper PMC10849652
